Consider 38 molecules from PubChem BioAssay (NCI).

Among the test systems are UACC-62 melanoma; TK-10 renal; SK-MEL-28 melanoma; EKVX NSCLC; CAKI-1 renal.
Holding throughout (assay): NCI-60 one-dose screen, 48 h (100 = growth as untreated, 0 = no growth, -100 = all killed)
What all share (conditions): 10 µM unless noted

Several values for one entry are separate records, joined by “and”; a condition that tells them apart may be missing. Equal entries are not always repeated. About 83,000 compounds went through this panel and 20% of them were active in at least one assay; those are over-represented in the sample as a whole.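 For each line, cells grew in 96-well plates with the test compound present at a single concentration for 48 hours.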 Activity calls are given as the source filed them. Rule for the calls: active = growth percent below 10; inactive = the rest.

In the case of `C=CCn1c2c(c3ccccc3c1=O)C(=O)c1ccccc1-2`, the growth in the test on UACC-62 melanoma was 66.9% [100 µM] (inactive) and 11.1% [100 µM] (inactive); in the test with TK-10 renal, 47.5% [100 µM] (inactive) and -35.9% [100 µM] (active). For `CC1C2(C)OC(=N)C(C#N)(C(c3cccc([N+](=O)[O-])c3)O2)C1(C#N)C#N` (configuration not stated), the growth in the test with UACC-62 melanoma is 100% [100 µM] (inactive); with TK-10 renal, 108% [100 µM] (inactive). Turning to `COC(=O)C(C(=O)C(=O)NC1Nc2ccc(C)cc2S1)c1nc2ccc(Cl)cc2[nH]c1=O` (configuration not stated), the growth in the test on UACC-62 melanoma was 77.4% [100 µM] (inactive) and 58.3% [100 µM] (inactive); in the test with TK-10 renal, 113% [100 µM] (inactive) and 71.4% [100 µM] (inactive). `N#Cc1nc(C(F)(F)F)oc1N`: the growth in the test on UACC-62 melanoma was 57.6% [100 µM] (inactive) and 93.3% [100 µM] (inactive); in the test with TK-10 renal, 79% [100 µM] (inactive) and 98.6% [100 µM] (inactive). For `CCCCCC(O)(CCCCC)CCCCCCCCC1=C(O)c2ccccc2C(=O)C1=O`, the growth in the test on UACC-62 melanoma was -74.8% [100 µM] (active) and -14.4% [100 µM] (active); with TK-10 renal it was 0.969% [100 µM] (active) and -7.87% [100 µM] (active). With `Cc1ccc(OC2CC(n3cnc4ncnc(Cl)c43)OC2Oc2ccc(C)cc2)cc1` (configuration not stated), the growth is 11.7% [100 µM] (inactive) and -100% [100 µM] (active) with UACC-62 melanoma; 85% [100 µM] (inactive) and -100% [100 µM] (active) in the test with TK-10 renal. For `CCOC(=O)COc1cc(-c2ccccc2)nc2cc(F)ccc12`, the growth with UACC-62 melanoma is 67.3% [100 µM] (inactive) and 60.3% [100 µM] (inactive); in the test on TK-10 renal it was 95.9% [100 µM] (inactive) and 90.1% [100 µM] (inactive). Regarding `CC1(C)S[C@H](CN)N[C@H]1C(=O)OC(c1ccccc1)c1ccccc1`, the growth with UACC-62 melanoma was 34.2% [100 µM] (inactive) and -100% [100 µM] (active); in the test on TK-10 renal, 49% [100 µM] (inactive) and -32.5% [100 µM] (active). `CCCCCCSC[C@H](OC(C)=O)[C@@H](OC(C)=O)[C@@H](OC(C)=O)[C@@H](COC(C)=O)OC(C)=O`: the growth is 51.3% [100 µM] (inactive) and 71.8% [100 µM] (inactive) in the test on UACC-62 melanoma; 95.1% [100 µM] (inactive) and 101% [100 µM] (inactive) in the test with TK-10 renal. In the case of `N#CC1(C#N)C2CCCCC23OC(=N)C1(C#N)C(c1ccco1)O3` (configuration not stated), the growth with UACC-62 melanoma is -50.9% [100 µM] (active); in the test with TK-10 renal, -40.6% [100 µM] (active). Regarding `CO/C(N)=C(\C#N)N=Cc1ccc2ccccc2c1`, the growth in the test on TK-10 renal was 12.8% [100 µM] (inactive) and -44.8% [100 µM] (active). For `N#CC(=S)Nc1ccc(F)cc1`, in the test with TK-10 renal, the growth was 33.9% [100 µM] (inactive) and 8.52% [100 µM] (active).

In the case of `CC1CC(=O)N(N(C)C)C(C#N)(C#N)C1(C#N)C#N` (configuration not stated), the growth in the test with UACC-62 melanoma was -96.5% [100 µM] (active) and -97.6% [100 µM] (active); in the test on TK-10 renal, -97.2% [100 µM] (active) and -90.4% [100 µM] (active).

As to `COc1cc(C)c2c(c1C=O)Oc1c(c(C)c(O)c3c1C(O)OC3=O)OC2=O` (configuration not stated), the growth in the test on UACC-62 melanoma is -82.4% [100 µM] (active) and 98.2% [100 µM] (inactive); with TK-10 renal, -0.673% [100 µM] (active) and 99.4% [100 µM] (inactive). Consider `Nc1ccn(C2OC(CO)C(O)C2O)c(=O)n1` (configuration not stated), for which the growth in the test on SK-MEL-28 melanoma is 58.1% (inactive) and 105% (inactive) and 110% (inactive); in the test with EKVX NSCLC, 99.2% (inactive) [middle of 4 runs]; in the test on CAKI-1 renal, 26.9% (inactive) and 4.29% (active) and 95.4% (inactive). As to `CNC(=S)c1nnsc1N`, the growth with UACC-62 melanoma was 70.7% [100 µM] (inactive) and -2.69% [100 µM] (active); with TK-10 renal it was 103% [100 µM] (inactive) and 37.1% [100 µM] (inactive).

As to `CCOC(=O)C(=O)C(CCC(=O)c1ccc2ccccc2c1O)C(=O)OCC` (configuration not stated), the growth in the test on TK-10 renal was 125% [100 µM] (inactive) and 106% [100 µM] (inactive). For `Cc1ccc(/C=N/Nc2nc3ccccc3s2)s1`, the growth with UACC-62 melanoma is 45% [100 µM] (inactive) and 40.5% [100 µM] (inactive); in the test with TK-10 renal, 14.8% [100 µM] (inactive) and 8.44% [100 µM] (active). Take `COc1ccc(/C=c2\[nH]c3nc(=O)c(N4CCOCC4)c(N)n3c2=O)cc1`: the growth with UACC-62 melanoma is 67.5% [100 µM] (inactive) and 26% [100 µM] (inactive); with TK-10 renal, 72% [100 µM] (inactive) and 6.01% [100 µM] (active). As to `Cc1cc2nn(C3CCCO3)nc2cc1C` (configuration not stated), the growth with UACC-62 melanoma is 70.8% [100 µM] (inactive) and 101% [100 µM] (inactive); in the test on TK-10 renal, 81.3% [100 µM] (inactive) and 101% [100 µM] (inactive). For the molecule `COC(=O)C(C(=O)C(=O)Nc1c(C)cccc1C(C)(C)C)c1nc2ccc(Cl)cc2[nH]c1=O` (configuration not stated), the growth is 68% [100 µM] (inactive) and 84.1% [100 µM] (inactive) in the test on UACC-62 melanoma; 141% [100 µM] (inactive) and 105% [100 µM] (inactive) in the test on TK-10 renal. `O=C(CCc1ccc(O)c(O)c1)c1ccc(O)c(O)c1O`: the growth with UACC-62 melanoma was -41% [100 µM] (active) and -97.2% [100 µM] (active); with TK-10 renal it was 74.7% [100 µM] (inactive) and -88% [100 µM] (active). In the case of `COc1cc([C@H]2OC[C@H]3[C@@H]2CO[C@@H]3c2cc(OC)c3c(c2)OCO3)cc(OC)c1OC`, the growth was 43.3% [100 µM] (inactive) and 24% [100 µM] (inactive) with UACC-62 melanoma; 33.1% [100 µM] (inactive) and 24.9% [100 µM] (inactive) in the test with TK-10 renal.

In the case of `N#CC1(C#N)C2CCCCC23OC(=N)C1(C#N)C(c1ccccc1)O3` (configuration not stated), the values for the growth in the test with UACC-62 melanoma and in the test on TK-10 renal were -40.1% [100 µM] (active) and -29% [100 µM] (active), respectively. Regarding `CNc1nc2c(C)ccc3[nH]c(N(C)C)nc3c-2n1`, the growth is 30.8% [100 µM] (inactive) and 2.14% [100 µM] (active) in the test on UACC-62 melanoma; 60% [100 µM] (inactive) and 12.5% [100 µM] (inactive) in the test with TK-10 renal.

In the case of `C[N+](C)(CCNC(=O)c1cccc2cc3ccccc3nc12)Cc1ccc([N+](=O)[O-])s1`, the growth in the test with UACC-62 melanoma is 63.1% [25 µM] (inactive) and 28.9% [25 µM] (inactive); in the test on TK-10 renal, 72% [25 µM] (inactive) and 30.2% [25 µM] (inactive).

`NC(N)=Nc1ccc(CC(N)C(=O)O)cc1` (configuration not stated): the growth is 89% [12.5 µM] (inactive) and 94.1% [12.5 µM] (inactive) in the test with UACC-62 melanoma; 107% [12.5 µM] (inactive) and 111% [12.5 µM] (inactive) in the test on TK-10 renal. In the case of `OCc1ccccc1OC1OC(CO)C(O)C(O)C1O` (configuration not stated), the growth with UACC-62 melanoma is 85.4% [100 µM] (inactive) and 95.9% [100 µM] (inactive); in the test on TK-10 renal, 97.4% [100 µM] (inactive) and 97.5% [100 µM] (inactive).

For the molecule `COC(=O)C(/C(=N/NC(N)=O)C(=O)Nc1ccc(C)cc1)c1nc2ccc([N+](=O)[O-])cc2[nH]c1=O` (configuration not stated), the growth in the test on TK-10 renal is 111% [100 µM] (inactive) and 43.2% [100 µM] (inactive). Regarding `O=C1c2cccnc2-c2nccc3ccnc1c23`, the growth in the test on TK-10 renal was -100% [100 µM] (active).

As to `CC1OC23CCCCC2C(C#N)(C#N)C1(C#N)C(=N)O3` (configuration not stated), the growth with TK-10 renal was 36.7% [100 µM] (inactive). On to `C=C(C)C(=O)OC1CC2(C)OC(=CC2=O)C(C)CC2OC(=O)C(=C)C12` (configuration not stated), for which the growth in the test with UACC-62 melanoma is -97% [100 µM] (active); in the test with TK-10 renal, -96.8% [100 µM] (active). Regarding `CCOc1cc2c(cc1O)/C(=N/NS(=O)(=O)c1ccc(C)cc1)C[C@@H]1[C@@H]2CC[C@]2(C)[C@@H](O)CC[C@@H]12`, the growth is -88.9% [100 µM] (active) in the test with UACC-62 melanoma and -22.6% [100 µM] (active) with TK-10 renal.

Turning to `CC(C)(C)c1cc(C2COC(=O)COCCOCC(=O)OCCOCCO2)cc(C(C)(C)C)c1O` (configuration not stated), in the test with TK-10 renal, the growth was -69.6% [100 µM] (active) and -100% [100 µM] (active). The same measure, in the same setting: with `C[C@@H]1C[C@](O)([C@@H](C)Cl)C(=O)O[C@@H]2CCN3CC=C(COC(=O)[C@]1(C)O)[C@H]23` the figure was 66.6% [100 µM] (inactive) and 88% [100 µM] (inactive). Same read-out and setting: with `COc1cc([C@H]2OC[C@@H]3C(c4cc(OC)c5c(c4)OCO5)OC[C@H]23)cc(OC)c1OC` (some centres not stated) the figure was 84.5% [100 µM] (inactive) and 28.7% [100 µM] (inactive); with `COc1ccc2cc1Oc1ccc(cc1)CC1c3cc(OC)c(cc3CCN1C)Oc1c(OC)c(OC)cc3c1C(C2)N(C)CC3` (configuration not stated), -57.1% [75 µM] (active) and -97.5% [75 µM] (active). Consider `C/C(=C\COc1cc(O)c2c(c1)C(=O)c1cc(C)cc(O)c1C2=O)CCC1OC1(C)C` (configuration not stated), for which the growth is 41.3% [100 µM] (inactive) and 6.17% [100 µM] (active) in the test on UACC-62 melanoma; 42.6% [100 µM] (inactive) and 20.6% [100 µM] (inactive) in the test on TK-10 renal.
